From PubChem BioAssay (EPA / NIEHS)
Records with an inconclusive call do not appear. Activity calls are given as the source filed them. How the source made its calls, unless noted: active means hit-call score of the fitted dose curve at least 0.9, where 1 is the maximum; inconclusive means response in the unintended direction; inactive means score below 0.9.

How the values were obtained:
[1] = target: Estrogen receptor beta (Homo sapiens) (UniProt Q92731); assay: OT_ER_ERbERb_1440: Odyssey Thera (OT) 24-hour HEK293T Protein-Complementation Assay for Estrogen Receptor-beta/-beta Homodimer (AID 2283380);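 further: fluorescence gain from ER beta LBD homodimer complementation read by laser scanning cytometry; scored as signal increase over DMSO baseline for both agonists and antagonists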
Chain of Estrogen receptor beta (Homo sapiens) (Q92731 whole entry, looked up, the tested form may be a part): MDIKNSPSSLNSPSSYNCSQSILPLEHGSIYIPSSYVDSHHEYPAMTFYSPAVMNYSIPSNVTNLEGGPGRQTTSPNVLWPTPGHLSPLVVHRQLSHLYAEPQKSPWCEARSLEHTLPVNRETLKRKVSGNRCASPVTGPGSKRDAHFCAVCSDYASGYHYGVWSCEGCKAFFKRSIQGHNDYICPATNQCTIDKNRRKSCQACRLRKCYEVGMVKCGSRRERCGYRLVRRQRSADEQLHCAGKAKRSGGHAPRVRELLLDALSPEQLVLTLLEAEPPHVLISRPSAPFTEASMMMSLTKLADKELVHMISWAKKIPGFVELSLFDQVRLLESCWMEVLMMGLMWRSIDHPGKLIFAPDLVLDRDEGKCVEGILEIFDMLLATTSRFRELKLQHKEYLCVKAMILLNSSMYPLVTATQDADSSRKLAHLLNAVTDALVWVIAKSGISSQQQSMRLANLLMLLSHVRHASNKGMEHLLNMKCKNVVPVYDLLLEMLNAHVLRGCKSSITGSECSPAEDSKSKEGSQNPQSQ
Summary of the method: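 HEK293T cells stably expressing human ER-beta LBD (aa 310-547) PCA homodimer pair, dosed 24 h; formaldehyde-fixed, Draq5-stained. Readout: increase in nuclear (agonist) or nuclear plus cytoplasmic (antagonist) fluorescence intensity versus DMSO, gain-of-signal fitting.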

[2] = target: Estrogen receptor (Homo sapiens) (UniProt P03372); assay: OT_ERa_GFPERaERE_0480: Odyssey Thera (OT) 8-hour HeLa Transcription Induction Assay for Estrogen Receptor (AID 2283381; active means hit-call score of the fitted dose curve at least 0.9, where 1 is the maximum; inactive means score below 0.9)
Chain of Estrogen receptor (Homo sapiens) (P03372 whole entry, looked up): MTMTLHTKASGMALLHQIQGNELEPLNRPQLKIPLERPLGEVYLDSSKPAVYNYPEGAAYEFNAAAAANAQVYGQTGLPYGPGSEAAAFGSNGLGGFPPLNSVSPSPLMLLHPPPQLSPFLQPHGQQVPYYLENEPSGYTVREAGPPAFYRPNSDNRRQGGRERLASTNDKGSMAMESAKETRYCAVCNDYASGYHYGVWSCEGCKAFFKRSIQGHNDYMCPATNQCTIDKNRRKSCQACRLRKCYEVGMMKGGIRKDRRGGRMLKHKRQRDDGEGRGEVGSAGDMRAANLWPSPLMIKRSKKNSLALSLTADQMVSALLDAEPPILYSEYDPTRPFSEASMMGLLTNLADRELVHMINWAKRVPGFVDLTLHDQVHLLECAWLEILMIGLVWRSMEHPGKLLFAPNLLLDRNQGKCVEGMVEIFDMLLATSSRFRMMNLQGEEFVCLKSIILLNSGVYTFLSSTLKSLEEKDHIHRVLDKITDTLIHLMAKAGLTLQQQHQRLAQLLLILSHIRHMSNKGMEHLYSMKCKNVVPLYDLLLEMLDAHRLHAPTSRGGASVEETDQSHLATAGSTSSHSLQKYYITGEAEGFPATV
Summary of the method: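 Fluorescence microscopy with high-content image analysis measures ERE-driven GFP induction in HeLa cells at 8 h post-dose. Increases fitted against DMSO baseline.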

[3] = target: Estrogen receptor (Homo sapiens) (UniProt P03372); assay: OT_ERa_GFPERaERE_0120: Odyssey Thera (OT) 2-hour HeLa Transcription Induction Assay for Estrogen Receptor (AID 2283382)
Summary of the method: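 Fluorescence-microscopy images of the GFP-ERα/ERE reporter, scored by high-content image algorithms, give the readout. HeLa exposure lasted 2 h, and only signal increase over DMSO was fitted.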

[4] = target: Retinoic acid receptor RXR-alpha (Homo sapiens) (UniProt P19793); assay: OT_NURR1_NURR1RXRa_0480: Odyssey Thera (OT) 8-hour HEK293T Protein Complementation Assay for Nurr1/retinoid X receptor (RXR) (AID 2283385)
Chain of Retinoic acid receptor RXR-alpha (Homo sapiens) (P19793 whole entry, looked up, the tested form may be a part): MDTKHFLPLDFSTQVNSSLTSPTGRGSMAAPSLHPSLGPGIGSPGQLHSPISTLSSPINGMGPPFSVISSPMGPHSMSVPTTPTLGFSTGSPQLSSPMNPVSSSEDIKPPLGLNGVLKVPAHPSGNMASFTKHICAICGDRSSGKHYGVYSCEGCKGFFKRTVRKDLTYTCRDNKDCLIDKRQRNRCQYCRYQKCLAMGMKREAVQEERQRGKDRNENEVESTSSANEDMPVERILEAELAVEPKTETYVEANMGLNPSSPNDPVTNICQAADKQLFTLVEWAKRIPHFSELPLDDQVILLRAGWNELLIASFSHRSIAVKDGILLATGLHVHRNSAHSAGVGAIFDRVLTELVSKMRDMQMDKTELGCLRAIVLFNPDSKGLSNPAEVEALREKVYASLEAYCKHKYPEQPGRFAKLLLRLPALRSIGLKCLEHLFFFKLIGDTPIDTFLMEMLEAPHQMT
Summary of the method: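 Interaction of Nurr1 with RXRα read as reconstituted reporter fluorescence in a HEK293T fragment-complementation system, 8 h post-treatment; increase over DMSO baseline analysed.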

[5] = target: Peroxisome proliferator-activated receptor gamma (Homo sapiens) (UniProt P37231); assay: OT_PPARg_PPARgSRC1_0480: Odyssey Thera (OT) 8-hour Protein-Complementation Assay for Peroxisome Proliferator-activated Receptor Gamma / SRC-1 Co-activator (AID 2283387);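 further: nuclear to cytoplasmic split Venus YFP fluorescence ratio reporting PPARg SRC-1 interaction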
Chain of Peroxisome proliferator-activated receptor gamma (Homo sapiens) (P37231 whole entry, looked up, the tested form may be a part): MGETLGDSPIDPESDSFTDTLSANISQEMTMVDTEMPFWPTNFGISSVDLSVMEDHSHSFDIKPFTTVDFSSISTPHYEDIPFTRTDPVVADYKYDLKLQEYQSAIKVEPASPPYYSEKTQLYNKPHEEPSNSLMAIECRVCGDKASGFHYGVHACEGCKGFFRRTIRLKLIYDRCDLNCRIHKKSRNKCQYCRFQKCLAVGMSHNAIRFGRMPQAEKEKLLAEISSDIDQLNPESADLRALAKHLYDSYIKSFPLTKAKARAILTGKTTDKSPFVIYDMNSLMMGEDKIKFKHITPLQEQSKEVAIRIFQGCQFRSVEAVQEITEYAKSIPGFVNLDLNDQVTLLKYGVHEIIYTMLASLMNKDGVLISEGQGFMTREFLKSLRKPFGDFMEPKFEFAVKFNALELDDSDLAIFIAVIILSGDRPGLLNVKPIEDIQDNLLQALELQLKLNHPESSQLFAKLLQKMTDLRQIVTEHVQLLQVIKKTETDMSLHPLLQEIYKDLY
Summary of the method: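 Read-out: 488 nm N/C fluorescence ratio from complemented Venus YFP fragments, ≥350 cells per image, gain-of-signal fitted against DMSO baseline. Fusions of PPARg/SRC-1 with IFP1/IFP2 expressed transiently in HEK293T; compounds applied 8 h.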

[6] = target: Bile acid receptor (Homo sapiens) (UniProt Q96RI1); assay: OT_FXR_FXRSRC1_0480: Odyssey Thera (OT) 8-hour HEK293T Protein-Complementation Assay for Farnesoid X receptor/SRC-1 Co-activator (AID 2283383)
Chain of Bile acid receptor (Homo sapiens) (Q96RI1 whole entry, looked up, the tested form may be a part): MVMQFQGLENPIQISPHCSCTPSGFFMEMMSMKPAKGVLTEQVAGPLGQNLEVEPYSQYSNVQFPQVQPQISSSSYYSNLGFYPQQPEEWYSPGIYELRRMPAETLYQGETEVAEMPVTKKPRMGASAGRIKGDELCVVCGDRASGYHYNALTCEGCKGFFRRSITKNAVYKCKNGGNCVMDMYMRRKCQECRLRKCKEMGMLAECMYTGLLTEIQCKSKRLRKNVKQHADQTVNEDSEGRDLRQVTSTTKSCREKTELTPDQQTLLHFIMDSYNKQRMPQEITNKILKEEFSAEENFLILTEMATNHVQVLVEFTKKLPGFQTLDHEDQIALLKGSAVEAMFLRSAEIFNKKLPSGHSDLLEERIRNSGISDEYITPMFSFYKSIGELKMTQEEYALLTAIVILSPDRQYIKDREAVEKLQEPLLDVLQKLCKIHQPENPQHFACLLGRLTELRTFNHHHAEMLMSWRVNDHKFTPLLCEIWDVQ
Summary of the method: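 Binding of FXR to coactivator SRC-1 was read as fluorescence from a reconstituted split reporter in HEK293T cells, 8 h after chemical addition. Only increases in signal versus DMSO were fit.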

[7] = target: Bile acid receptor (Homo sapiens) (UniProt Q96RI1); assay: OT_FXR_FXRSRC1_1440: Odyssey Thera (OT) 24-hour HEK293T Protein-Complementation Assay for Farnesoid X receptor/SRC-1 Co-activator (AID 2283384)
Summary of the method: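 Protein-fragment complementation: FXR and SRC-1 fused to reporter fragments that reassemble on interaction, read by fluorescence intensity. Human HEK293T cells measured 24 h post-dose; positive-direction fit versus DMSO.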

[8] = target: Retinoic acid receptor RXR-alpha (Homo sapiens) (UniProt P19793); assay: OT_NURR1_NURR1RXRa_1440: Odyssey Thera (OT) 24-hour HEK293T Protein Complementation Assay for Nurr1/retinoid X receptor (RXR) (AID 2283386)
Summary of the method: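 Gain in fluorescence, fitted relative to DMSO, reflects Nurr1–RXRα association in HEK293T cells after 24 h dosing. Bait and prey are each linked to a reporter-protein fragment that reassembles on interaction.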

[9] = target: Agonist Androgen Response Element (ARE), AR (gene 367) (UniProt P10275); assay: OT_AR_ARELUC_AG_1440: Odyssey Thera (OT) 24-hour CHO-K1 Luciferase Assay for Agonist Androgen Response Element (ARE) (AID 2283379)
Chain of Agonist Androgen Response Element (ARE), AR (gene 367) (P10275 whole entry, looked up): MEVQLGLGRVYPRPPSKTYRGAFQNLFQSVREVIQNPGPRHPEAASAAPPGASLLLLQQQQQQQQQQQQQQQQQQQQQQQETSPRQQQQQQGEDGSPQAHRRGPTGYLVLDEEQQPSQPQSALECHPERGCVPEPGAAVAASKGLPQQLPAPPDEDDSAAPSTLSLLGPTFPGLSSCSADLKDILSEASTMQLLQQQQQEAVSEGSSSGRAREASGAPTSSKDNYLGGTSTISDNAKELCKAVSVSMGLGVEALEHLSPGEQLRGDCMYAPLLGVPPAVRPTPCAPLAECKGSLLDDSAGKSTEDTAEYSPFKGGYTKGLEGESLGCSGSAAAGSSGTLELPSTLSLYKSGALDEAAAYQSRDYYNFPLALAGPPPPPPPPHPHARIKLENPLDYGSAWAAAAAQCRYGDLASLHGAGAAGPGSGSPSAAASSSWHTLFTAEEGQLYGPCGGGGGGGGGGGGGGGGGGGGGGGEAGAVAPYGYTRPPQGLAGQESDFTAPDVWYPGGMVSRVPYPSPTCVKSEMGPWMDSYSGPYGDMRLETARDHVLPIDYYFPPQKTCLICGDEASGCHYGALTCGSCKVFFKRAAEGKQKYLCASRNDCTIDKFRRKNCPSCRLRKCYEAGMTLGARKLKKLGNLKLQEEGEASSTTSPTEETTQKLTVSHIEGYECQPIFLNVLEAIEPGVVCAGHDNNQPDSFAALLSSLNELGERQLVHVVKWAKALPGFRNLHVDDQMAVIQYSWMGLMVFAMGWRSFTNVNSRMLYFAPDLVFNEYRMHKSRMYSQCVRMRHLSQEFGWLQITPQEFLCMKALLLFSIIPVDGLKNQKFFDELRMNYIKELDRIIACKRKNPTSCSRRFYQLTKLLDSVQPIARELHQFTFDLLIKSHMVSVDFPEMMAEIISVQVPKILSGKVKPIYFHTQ
Summary of the method: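 Luminescence increase above DMSO, read after a 24 h compound treatment of CHO-K1 cells expressing an androgen response element luciferase reporter, gives the single primary endpoint; concentration-response fitting used the positive direction.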

Measured: AC50

CC(C)c1cccc(C(C)C)c1O
inactive: [1] | [2] | [3] | [4]

C[C@@H]1C[C@@H]([C@H](O)CC2CC(=O)NC(=O)C2)C(=O)[C@@H](C)C1
inactive: [1] | [5]

Cc1ccc(N)cc1Cl
active: [3] 0.789 µM
inactive: [2] | [4] | [5]

CCCCCCCCSC(=O)Oc1cc(Cl)nnc1-c1ccccc1
inactive: [2] | [3] | [4] | [5]

CCCCOCCOC(C)=O
inactive: [2] | [3] | [6] | [7] | [5]

CC(=O)c1cc(C(C)(C)C)cc2c1CCC2(C)C
active: [4] 74.2 µM
inactive: [2] | [3] | [5]

BrCCBr
inactive: [1] | [2] | [3] | [4] | [5]

C=C(C)C#N
inactive: [1] | [2] | [3] | [6]

COc1ccc(C=O)cc1OC
not listed: [6] | [7] | [9]
inactive: all other assays above

CC12CC1(C)C(=O)N(c1cc(Cl)cc(Cl)c1)C2=O (centres undefined)
inactive: [9] | [1] | [4] | [5]

OCC(O)CCl (centres undefined)
inactive: [2] | [3] | [4] | [5]

CC1(C)Cc2cccc(O)c2O1
inactive: [1] | [2] | [3] | [5]

N#CN=C(N)N
inactive: [1] | [2] | [3] | [7] | [5]

ClC(Cl)=C(Cl)C(Cl)=C(Cl)Cl
inactive: [2] | [3] | [4] | [8] | [5]

C1CCC(NC2CCCCC2)CC1
inactive: [2] | [3] | [5]

Clc1nc(Cl)nc(Cl)n1
inactive: [2] | [3] | [4]

OCc1ccco1
not listed: [7] | [8] | [9]
inactive: all other assays above

Cc1ccccc1N
inactive: [4]

COc1ccc(C=O)cc1
inactive: [2] | [3] | [4] | [5]

O=C(Nc1ccc2[nH]ccc2c1)c1cc2cc(F)ccc2n1Cc1cccc(F)c1
inactive: [1] | [2] | [3] | [6] | [5]

CCC1(c2ccc(N)cc2)CCC(=O)NC1=O (centres undefined)
inactive: [9] | [2] | [3] | [7] | [5]

O=S(=O)(c1ccc(Cl)cc1)c1ccc(Cl)cc1
inactive: [1] | [2] | [3] | [5]

COP(=O)(OC)OC
not listed: [1]
inactive: all other assays above

C=CCc1ccc(OC)cc1
inactive: [1] | [4] | [5]

Cc1ccc2ccccc2c1C
inactive: [9] | [1] | [2] | [3] | [5]

Cl/C=C\C[N+]12CN3CN(CN(C3)C1)C2
inactive: [1] | [3] | [5]
active: [2] 82.2 µM

CC(=O)C=C(C)C
active: [2] 7.47 µM | [3] 22.9 µM
inactive: [8] | [5]

[O-][Cl+2]([O-])O
not listed: [4] | [8] | [9]
inactive: all other assays above

COc1cc(OC)nc(NC(=O)NS(=O)(=O)c2ncccc2C(=O)N(C)C)n1
not listed: [6] | [7] | [9]
inactive: all other assays above

CNC
inactive: [2] | [3] | [8] | [5]

NC(=O)O
inactive: [2] | [3] | [4]
